Among the data in PubChem BioAssay (Tox21) are Potency values, retold here.

Results filed as inconclusive are left out. A call without a number means that no potency is given here. Active and inactive are the calls of the source. The call rests on the fitted dose curve; in most records, active means well fitted activation curve with a large enough effect in the repeat runs; inconclusive means weak or mixed curves; inactive means no such curve, though single readings can be large or run the other way.

A short description of this assay: qHTS assay for small molecules that induce genotoxicity in human embryonic kidney cells expressing luciferase-tagged ATAD5 (AID 651632). Further: nearly all actives have a fitted effect of over 15% in size. To be noted: HEK293T ATAD5-luciferase induction, 16 h; series mostly up to 83.3 µM. From the text:
U.S. Tox21 Program National Center for Advancing Translational Sciences [NCATS] NIH Chemical Genomics Center [NCGC] U.S. Environmental Protection Agency [EPA] National Institutes of Environmental Health Sciences [NIEHS] National Toxicology Program [NTP] U.S. Food and Drug Administration [FDA] Tox21 Assay Overview: As cancer cells divide rapidly and during every cell division they need to duplicate their genome by DNA replication. The failure to do so results in the cancer cell death. Based on this concept, many chemotherapeutic agents were developed but have limitations such as low efficacy and severe side effects etc. A new cell based assay was developed to find the compounds that effectively block DNA replication either by directly damaging DNA or by inhibiting other cellular mechanisms. Enhanced Level of Genome Instability Gene 1 (ELG1; human ATAD5) protein levels increase in response to various types of DNA damage. Using a luciferase reporter-gene tagged with ATAD5, a cell-based assay [developed by Kyungjae Myung, NHGRI, NIH] was used to measure the induction of ATAD5 in human embryonic kidney cells (HEK293T). So, increase in luciferase activity can be used to identify the compounds that cause genetic stress.
Tox21 Assay Protocol Summary: For genotoxicity screening, 2,000 cells in 5 uL/well were dispensed into white, solid-bottom 1536-well plates using a Multidrop Combi (Thermo Scientific) dispenser. Following transfer of 23 nL compound or DMSO vehicle by a pin tool, the plates were incubated 16 hr at 37C and 5% CO2. 5 ul Amplite (AAT Bioquest, Inc.) was then added to each plate and following 30 min incubation at room temperature, luciferase activity was quantified on a ViewLux CCD-based plate reader.
A general note: Quantitative high-throughput screening tests each substance at several concentrations.
On to `CC1CCCCC1NC(=O)Nc1ccccc1` (stereo not given), for which the Potency result is “inactive”. The value for `Cc1cc(C)nc(Nc2ccccc2)n1` was “inactive”. On to `CC(=O)C(Cl)Cl`, for which the Potency result was “inactive”. The value for `CCN(CC)c1nc(C)cc(OP(=S)(OC)OC)n1` was “inactive”; that for `O=C(Cc1ccccc1)OCc1ccccc1` was “inactive”; that for `COC(=O)c1ccccc1S(=O)(=O)NC(=O)Nc1nc(C)cc(C)n1` was “inactive”. The value for `CCOP(=S)(Oc1cnc(C(C)(C)C)nc1)OC(C)C` (stereo not given) was “inactive”; that for `Nc1c(Br)cc([N+](=O)[O-])cc1[N+](=O)[O-]` was “inactive”. The value for `CCCSP(=O)(OCC)Oc1ccc(Br)cc1Cl` (stereo not given) was “inactive”; that for `N#Cc1c(Cl)cccc1Cl` was “inactive”; that for `O=P(O)(Oc1ccccc1)Oc1ccccc1` was “inactive”. With `CCCCP(CCCC)CCCC`, the Potency result was “inactive”. Turning to `COc1cc(OC)nc(NC(=O)NS(=O)(=O)c2ncccc2OCC(F)(F)F)n1`, the Potency entry is “inactive”. Take `CCC1(c2ccccc2)C(=O)NC(=O)NC1=O`: the Potency result is “inactive”. As for `COc1ccc(C(=O)N2CCCC2=O)cc1`, the Potency entry was “inactive”. The value for `CC(=O)CC(c1ccc(Cl)cc1)c1c(O)c2ccccc2oc1=O` (stereo not given) was “inactive”; that for `CCCSP(=S)(OCC)Oc1ccc(Cl)cc1Cl` (stereo not given) was “inactive”.

Regarding `COC(=O)C(C)Oc1ccc(Oc2ccc(Cl)cc2Cl)cc1` (stereo not given), the Potency result is “inactive”.

Regarding `Cc1nc(N)nc(N)n1`, the Potency entry is “inactive”.

On to `COCC(=O)N(c1c(C)cccc1C)N1CCOC1=O`, for which the Potency entry was “inactive”. Next, `C#CCN1C(=O)COc2cc(F)c(N3C(=O)C4=C(CCCC4)C3=O)cc21`: “inactive”.

As for `ClCCOCOCCCl`, the Potency result was “inactive”.

With `OCCBr`, the Potency result is “inactive”. For `CSc1ccc(C(=O)C(C)(C)N2CCOCC2)cc1`, the Potency entry is “inactive”. Regarding `ClC(Cl)Br`, the Potency result was “inactive”. Consider `CNC(=O)Oc1c(C(C)(C)C)cc(C)cc1C(C)(C)C`, for which the Potency result was “inactive”. The value for `C=C(C)[C@@H]1CC=C(C=O)CC1` was “inactive”; that for `O=C(Nc1ccccc1)N(Cc1ccc(Cl)cc1)C1CCCC1` was “inactive”. For `C=CCC1=C(C)[C@@H](OC(=O)[C@@H]2[C@@H](C=C(C)C)C2(C)C)CC1=O`, the Potency result is “inactive”. Next, `CCCCC(=O)Cl`: “inactive”; `COc1cc2c(cc1OC)[C@@]13CCN4CC5=CCO[C@H]6CC(=O)N2[C@H]1[C@H]6[C@H]5C[C@H]43`: “inactive”; `COC(=O)c1c(C(F)F)nc(C(F)(F)F)c(C2=NCCS2)c1CC(C)C`: “inactive”. The value for `CC(=O)[C@H]1CC[C@H]2[C@@H]3CC[C@H]4C[C@H](O)CC[C@]4(C)[C@H]3C(=O)C[C@]12C` was “inactive”; that for `CCCSC(=O)N(CCC)CCC` was “inactive”. As to `CCCCOP(=O)(O)OCCCC`, the Potency entry is “inactive”.

As for `COc1cc(C[C@@H](C)N)c(OC)cc1C`, the Potency entry is “inactive”. Next, `CN(N=O)C(N)=O`: “inactive”; `c1cc2c(c(N3CCNCC3)c1)OCCO2`: “inactive”; `N#CC(CCc1ccc(Cl)cc1)(Cn1cncn1)c1ccccc1` (stereo not given): “inactive”. The value for `CCN(CC)C(=O)[C@@H]1C=C2c3cccc4[nH]cc(c34)C[C@H]2N(C)C1` was “inactive”.
